In all, about 5,500 compounds went through this assay and about 2,000 (36%) were called active. Not shown: some 18% with an inconclusive outcome. No stated cut-off is given here; in the data, active means normalized growth mostly below about 0.91 (no sharp cut-off); inconclusive means no clear call, values can overlap the other calls; inactive means mostly above about 0.92. The list shows a part of the results.
Assay: chemical genetic growth profiling, strain panel (AID 1159580);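 further: tested at 20 µM; growth read once vehicle control cultures reached saturation at 30 °C; 1 = growth at the plate median or of vehicle wells; lower values mean less growth of the strain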
Conditions: growth OD
[1] = S. cerevisiae deletion strains, locus YDL101C, strain DUN1, active compounds read low
[2] = S. cerevisiae deletion strains, locus YHR030C, strain SLT2, active compounds read low
[3] = S. cerevisiae deletion strains, locus YAL013W, strain DEP1, active compounds read low
[4] = S. cerevisiae deletion strains, locus YAL040C, strain CLN3, active compounds read low
[5] = S. cerevisiae deletion strains, locus YCL061C, strain MRC1 (second series), active compounds read low
[6] = S. cerevisiae deletion strains, locus YDR150W, strain NUM1, active compounds read low
[7] = S. cerevisiae deletion strains, locus YDR363W, strain ESC2, active compounds read low
[8] = S. cerevisiae deletion strains, locus YER002W, strain NOP16, active compounds read low
[9] = S. cerevisiae deletion strains, locus YGR078C, strain PAC10, active compounds read low
[10] = S. cerevisiae deletion strains, locus YJR075W, strain HOC1, active compounds read low
[11] = S. cerevisiae deletion strains, locus YMR307W, strain GAS1, active compounds read low
[12] = S. cerevisiae deletion strains, locus YNL153C, strain GIM3, active compounds read low
[13] = S. cerevisiae deletion strains, locus YNL175C, strain NOP13, active compounds read low
[14] = S. cerevisiae deletion strains, locus YNL197C, strain WHI3, active compounds read low
[15] = S. cerevisiae deletion strains, locus YNL224C, strain SQS1, active compounds read low
[16] = S. cerevisiae deletion strains, locus YOR083W, strain WHI5 (second series), active compounds read low
[17] = S. cerevisiae deletion strains, locus YPL055C, strain LGE1, active compounds read low
[18] = S. cerevisiae deletion strains, locus YPL241C, strain CIN2, active compounds read low
[19] = S. cerevisiae deletion strains, locus YMR263W, strain SAP30, active compounds read low
[20] = S. cerevisiae deletion strains, locus YNL322C, strain KRE1, active compounds read low

Measured: normalized growth

Cc1cc2nc3c(Cl)c(O)c4ccccc4c3nc2cc1C
active: S. cerevisiae deletion strains, locus YDR477W, strain SNF1, active compounds read low 0.634 | [2] 0.55 | S. cerevisiae deletion strains, locus YKL048C, strain ELM1, active compounds read low 0.737 | S. cerevisiae deletion strains, locus YLR133W, strain CKI1, active compounds read low 0.679 | S. cerevisiae deletion strains, locus YMR205C, strain PFK2 (second series), active compounds read low 0.726 | S. cerevisiae deletion strains, locus YNL020C, strain ARK1, active compounds read low 0.617 | S. cerevisiae deletion strains, locus YOR061W, strain CKA2, active compounds read low 0.43 | S. cerevisiae deletion strains, locus YPL031C, strain PHO85, active compounds read low 0.643 | S. cerevisiae deletion strains, locus YPL204W, strain HRR25, active compounds read low 0.646
inactive: S. cerevisiae deletion strains, locus YAR019C, strain CDC15, active compounds read low 0.966 | S. cerevisiae deletion strains, locus YBL105C, strain PKC1, active compounds read low 0.961 | S. cerevisiae deletion strains, locus YBR135W, strain CKS1, active compounds read low 0.949 | S. cerevisiae deletion strains, locus YBR136W, strain MEC1, active compounds read low 0.965 | S. cerevisiae deletion strains, locus YBR160W, strain CDC28, active compounds read low 0.96 | S. cerevisiae deletion strains, locus YDL017W, strain CDC7, active compounds read low 0.965 | S. cerevisiae deletion strains, locus YDL028C, strain MPS1, active compounds read low 0.959 | [1] 0.981 | S. cerevisiae deletion strains, locus YDL108W, strain KIN28, active compounds read low 0.954 | S. cerevisiae deletion strains, locus YDL132W, strain cdc53, active compounds read low 0.966 | S. cerevisiae deletion strains, locus YDL214C, strain PRR2, active compounds read low 0.818 | S. cerevisiae deletion strains, locus YDR052C, strain DBF4, active compounds read low 0.953 | S. cerevisiae deletion strains, locus YDR054C, strain cdc34, active compounds read low 0.965 | S. cerevisiae deletion strains, locus YDR226W, strain ADK1, active compounds read low 0.949 | S. cerevisiae deletion strains, locus YER123W, strain YCK3, active compounds read low 0.766 | S. cerevisiae deletion strains, locus YER133W, strain GLC7, active compounds read low 0.87 | S. cerevisiae deletion strains, locus YFL009W, strain cdc4, active compounds read low 0.969 | S. cerevisiae deletion strains, locus YFL029C, strain CAK1, active compounds read low 0.946 | S. cerevisiae deletion strains, locus YFR003C, strain YPI1, active compounds read low 0.962 | S. cerevisiae deletion strains, locus YFR019W, strain FAB1, active compounds read low 0.887 | S. cerevisiae deletion strains, locus YFR028C, strain CDC14, active compounds read low 0.958 | S. cerevisiae deletion strains, locus YGR040W, strain KSS1, active compounds read low 0.724 | S. cerevisiae deletion strains, locus YGR052W, strain FMP48, active compounds read low 0.722 | S. cerevisiae deletion strains, locus YGR092W, strain DBF2, active compounds read low 0.487 | S. cerevisiae deletion strains, locus YHR079C, strain IRE1, active compounds read low 0.805 | S. cerevisiae deletion strains, locus YHR082C, strain KSP1, active compounds read low 0.737 | S. cerevisiae deletion strains, locus YHR205W, strain SCH9, active compounds read low 0.666 | S. cerevisiae deletion strains, locus YIL147C, strain SLN1, active compounds read low 0.958 | S. cerevisiae deletion strains, locus YJL095W, strain BCK1, active compounds read low 0.749 | S. cerevisiae deletion strains, locus YJL128C, strain PBS2, active compounds read low 0.944 | S. cerevisiae deletion strains, locus YJL157C, strain FAR1, active compounds read low 0.778 | S. cerevisiae deletion strains, locus YJR016C, strain ILV3, active compounds read low 0.955 | S. cerevisiae deletion strains, locus YJR066W, strain TOR1 (second series), active compounds read low 0.64 | S. cerevisiae deletion strains, locus YJR066W, strain TOR1, active compounds read low 0.559 | S. cerevisiae deletion strains, locus YKL067W, strain YNK1, active compounds read low 0.786 | S. cerevisiae deletion strains, locus YKL101W, strain HSL1, active compounds read low 0.829 | S. cerevisiae deletion strains, locus YKL193C, strain SDS22, active compounds read low 0.972 | S. cerevisiae deletion strains, locus YKL203C, strain TOR2, active compounds read low 0.766 | S. cerevisiae deletion strains, locus YLR113W, strain HOG1, active compounds read low 0.877 | S. cerevisiae deletion strains, locus YLR403W, strain SFP1, active compounds read low 0.663 | S. cerevisiae deletion strains, locus YML070W, strain DAK1, active compounds read low 0.852 | S. cerevisiae deletion strains, locus YMR001C, strain CDC5, active compounds read low 0.959 | S. cerevisiae deletion strains, locus YMR277W, strain FCP1, active compounds read low 0.961 | S. cerevisiae deletion strains, locus YNL006W, strain LST8, active compounds read low 0.974 | S. cerevisiae deletion strains, locus YNL161W, strain CBK1, active compounds read low 0.971 | S. cerevisiae deletion strains, locus YNL183C, strain NPR1, active compounds read low 0.739 | S. cerevisiae deletion strains, locus YNL207W, strain RIO2, active compounds read low 0.961 | S. cerevisiae deletion strains, locus YNL222W, strain SSU72, active compounds read low 0.955 | S. cerevisiae deletion strains, locus YOL078W, strain AVO1, active compounds read low 0.962 | S. cerevisiae deletion strains, locus YOL136C, strain PFK27, active compounds read low 0.838 | S. cerevisiae deletion strains, locus YOR119C, strain RIO1, active compounds read low 0.831 | S. cerevisiae deletion strains, locus YOR231W, strain MKK1, active compounds read low 0.829 | S. cerevisiae deletion strains, locus YOR329C, strain SCD5, active compounds read low 0.97 | S. cerevisiae deletion strains, locus YPL153C, strain RAD53, active compounds read low 0.68 | S. cerevisiae deletion strains, locus YPL209C, strain IPL1, active compounds read low 0.976 | S. cerevisiae deletion strains, locus YPL256C, strain CLN2, active compounds read low 0.869 | S. cerevisiae deletion strains, locus YPR025C, strain CCL1, active compounds read low 0.957 | S. cerevisiae deletion strains, locus YPR106W, strain ISR1, active compounds read low 1.01 | S. cerevisiae deletion strains, locus YPR111W, strain DBF20, active compounds read low 0.976 | S. cerevisiae deletion strains, strain NNK1, active compounds read low 0.966 | S. cerevisiae deletion strains, strain TSCII, active compounds read low 0.963

CCCn1cnc2c1c(=O)n(CCCCC(C)=O)c(=O)n2C
inactive: [3] 1.01 | [4] 0.997 | [5] 1.01 | [6] 1.01 | [7] 0.961 | [8] 1.02 | [9] 1.01 | [10] 1.02 | [11] 1.01 | [12] 1.04 | [13] 1.01 | [14] 0.996 | [15] 1.01 | [16] 1.01 | [17] 1.02 | [18] 1.01

COC[C@H]1OC(=O)c2coc3c2[C@@]1(C)C1=C(C3=O)C2CCC(=O)[C@@]2(C)C[C@H]1OC(C)=O (stereo partly drawn)
active: [4] 0.0731 | [5] 0.141 | [6] 0.136 | [7] 0.206 | [8] 0.0648 | S. cerevisiae deletion strains, locus YGR229C, strain SMI1, active compounds read low 0.0613 | [19] 0.0519 | [11] 0.0665 | S. cerevisiae deletion strains, locus YNL128W, strain TEP1, active compounds read low 0.143 | [12] 0.101 | [14] 0.0727 | [15] 0.0711 | [20] 0.33 | [16] 0.359 | [17] 0.119
inactive: [9] 0.994 | [13] 1

O=C1CSC(c2cccnc2)N1c1ccc(C2CCCCC2)cc1 (stereo not drawn)
inactive: [3] 1 | S. cerevisiae deletion strains, locus YBR229C, strain ROT2, active compounds read low 1.01 | [1] 1.03 | S. cerevisiae deletion strains, locus YDL134C, strain PPH21, active compounds read low 0.941 | [6] 1.05 | S. cerevisiae deletion strains, locus YEL061C, strain CIN8, active compounds read low 0.999 | [9] 1.01 | [2] 1.28 | S. cerevisiae deletion strains, locus YHR087W, strain rtc3, active compounds read low 1.02 | S. cerevisiae deletion strains, locus YJR043C, strain POL32, active compounds read low 1.02 | [10] 0.941 | S. cerevisiae deletion strains, locus YKL190W, strain CNB1, active compounds read low 0.945 | S. cerevisiae deletion strains, locus YLR039C, strain RIC1, active compounds read low 0.926 | S. cerevisiae deletion strains, locus YLR058C, strain SHM2 (second series), active compounds read low 0.991 | S. cerevisiae deletion strains, locus YLR085C, strain ARP6, active compounds read low 0.917 | S. cerevisiae deletion strains, locus YLR262C, strain YPT6, active compounds read low 0.888 | S. cerevisiae deletion strains, locus YML094W, strain GIM5, active compounds read low 1.07 | S. cerevisiae deletion strains, locus YMR219W, strain ESC1, active compounds read low 1.02 | [19] 1.06 | [12] 1.01 | S. cerevisiae deletion strains, locus YNL298W, strain CLA4 (second series), active compounds read low 0.951 | [20] 1 | S. cerevisiae deletion strains, locus YNR030W, strain Alg12, active compounds read low 0.963 | [17] 1.04 | [18] 1.09 | S. cerevisiae deletion strains, locus YPR135W, strain CTF4, active compounds read low 0.832 | S. cerevisiae strains, strain wild type, active compounds read low 0.96

CN1C(=O)CCC1c1cccnc1 (stereo not drawn)
inactive: [3] 1.02 | [4] 1.02 | [8] 1 | [10] 1.01 | [13] 0.999 | [15] 1.01 | [16] 1.02 | [18] 1.01

Reference: PubChem BioAssay AID1159580 (chemical genetic matrix, 2015)
